{"source": "PubChem BioAssay (NCI)", "note": "About 79,000 compounds went through this panel and 15% of them were active in at least one assay; those are over-represented in the sample as a whole. Activity calls are given as the source filed them. Rule as the data show it: active = growth inhibition above about 70%; inactive = the rest.", "data": [{"experiment": "NCI Yeast Anticancer Drug Screen. Data for the bub3 strain (AID 167)", "settings": "S. cerevisiae bub3 mutant strain, at 50.0 µM, stronger effect = higher value", "outline": "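Mutant yeast screening strain plus compound; vehicle-treated cultures serve as the 0% inhibition reference.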", "values": [{"compound": "CCCN(Cc1ccccc1)CC(O)c1ccc(Cl)cc1", "note": "(stereo not given)", "growth inhibition": "32.9% (inactive)"}, {"compound": "COC[C@@H](N=Cc1ccc(OC)cc1)C(C)C", "growth inhibition": "25.9% (inactive)"}, {"compound": "Cc1c(C(=O)CC2OC(=O)C(Cl)=C2Cl)c2ccccc2n1C(=O)Nc1ccc(Cl)cc1", "note": "(stereo not given)", "growth inhibition": "5.05% (inactive)"}, {"compound": "CN(C)CCNc1ncnc2nc(-c3ccc4ccccc4c3)[nH]c12", "growth inhibition": "3.05% (inactive)"}, {"compound": "CC(C)N(CC(=O)O)CC(=O)O", "growth inhibition": "-22.9% (inactive)"}, {"compound": "C=CCOC(=O)CC", "growth inhibition": "-15.4% (inactive)"}, {"compound": "CCC(C)(O)CCC(C)(O)CC", "note": "(stereo not given)", "growth inhibition": "20% (inactive)"}, {"compound": "COc1ccc(C(=O)N=Nc2ccccc2)cc1", "growth inhibition": "3.35% (inactive)"}, {"compound": "COC(=O)C(C(=O)C(=O)Nc1c(Cl)cc([N+](=O)[O-])cc1Cl)c1nc2cc(C)c(C)cc2[nH]c1=O", "note": "(stereo not given)", "growth inhibition": "-4.85% (inactive)"}, {"compound": "O=C1C(=O)c2ccccc2C(O)=C1CC=C(Cl)Cl", "growth inhibition": "29.9% (inactive)"}, {"compound": "COc1cc(Cl)ccc1C", "growth inhibition": "18.1% (inactive)"}, {"compound": "NNC(=O)Nc1ccccc1", "growth inhibition": "-2.4% (inactive)"}, {"compound": "N#CC(c1ccccc1)C1CCCCC1", "note": "(stereo not given)", "growth inhibition": "6.1% (inactive)"}, {"compound": "COc1cccc(C2c3cc4c(cc3OC(C)(OC)C2C)OCO4)c1", "note": "(stereo not given)", "growth inhibition": "4.25% (inactive)"}, {"compound": "CCOC(=O)N(CCCl)C(=O)C(C)C", "growth inhibition": "-25.2% (inactive)"}, {"compound": "ClC(Cl)(Cl)C1CCC2CCCC21", "note": "(stereo not given)", "growth inhibition": "-9.1% (inactive)"}, {"compound": "Fc1ccc(NC(=S)Nc2ccc(F)cc2)cc1", "growth inhibition": "15.1% (inactive)"}, {"compound": "O=C1/C(=C/c2ccc3c(c2)OCO3)CC/C1=C\\c1ccc2c(c1)OCO2", "growth inhibition": "-13.7% (inactive)"}, {"compound": "Cc1ccc(S(=O)(=O)N/N=C(\\C(=N/OCc2ccccc2)c2ccccc2)c2ccccc2)cc1", "growth inhibition": "10.8% (inactive)"}, {"compound": "CCCc1nc(N)nc(C(=O)Nc2cccc(C(F)(F)F)c2)c1CC", "growth inhibition": "2.15% (inactive)"}, {"compound": "CCN(CC)CCOC(=O)c1noc2cc([N+](=O)[O-])ccc12", "growth inhibition": "5% (inactive)"}, {"compound": "C#CCOC(=O)C(N)CS", "note": "(stereo not given)", "growth inhibition": "-4.4% (inactive)"}, {"compound": "COC(=O)c1cc(=O)[nH]c(=O)[nH]1", "growth inhibition": "-13.5% (inactive)"}, {"compound": "CC1(C)CC(=O)C(/C=N/C(N)=S)=C(O)C1", "growth inhibition": "-0.85% (inactive)"}, {"compound": "COc1ccc(/C=C/C(=O)O)cc1OC", "growth inhibition": "12.3% (inactive)"}, {"compound": "CCC(C(=O)NC1c2ccccc2Oc2ccccc21)c1ccccc1", "note": "(stereo not given)", "growth inhibition": "4.5% (inactive)"}, {"compound": "O=C(O)C(=Cc1cccc2ccc3ccccc3c12)C(=O)O", "growth inhibition": "-1.8% (inactive)"}, {"compound": "CCC(=O)NN(C(C)=O)c1ccccc1", "growth inhibition": "8.8% (inactive)"}, {"compound": "COC(=O)C1CSCN1", "note": "(stereo not given)", "growth inhibition": "-3.5% (inactive)"}, {"compound": "COc1cc(CNC(=O)NCCCl)cc(OC)c1OC", "growth inhibition": "-1% (inactive)"}, {"compound": "NC(=O)c1ccccc1NC(=O)C(=O)Cc1nc2ccccc2[nH]c1=O", "growth inhibition": "1.25% (inactive)"}, {"compound": "CCCOC(=O)/C=C(\\Cl)C(=O)OCCC", "growth inhibition": "-45.6% (inactive)"}, {"compound": "CC1(C)C2CC=C(CCO)C1C2", "note": "(stereo not given)", "growth inhibition": "0.05% (inactive)"}, {"compound": "CC(=O)N1Cc2ncnc(N)c2C1", "growth inhibition": "-2.35% (inactive)"}, {"compound": "CC(C)(C)NC(=O)Nc1nccs1", "growth inhibition": "-3.9% (inactive)"}, {"compound": "CCCCCc1cc[n+](CC(=O)c2ccccc2)cc1", "growth inhibition": "-10.4% (inactive)"}, {"compound": "Cn1c(N)c(N=O)c(=O)n(C)c1=O", "growth inhibition": "-5.65% (inactive)"}, {"compound": "O=S(=O)(O)c1cc(N=Nc2cc(S(=O)(=O)O)c3ccccc3c2O)ccc1/C=C/c1ccc(N=Nc2cc(S(=O)(=O)O)c3ccccc3c2O)cc1S(=O)(=O)O", "growth inhibition": "45.9% (inactive)"}, {"compound": "Cc1ccc2c(ccc3ccccc32)n1", "growth inhibition": "50.5% (inactive)"}, {"compound": "Cc1cc(Cl)nc(Nc2ccccc2)n1", "growth inhibition": "9.25% (inactive)"}]}, {"experiment": "NCI Yeast Anticancer Drug Screen. Data for the mlh1 rad18 strain (AID 175)", "settings": "S. cerevisiae mlh1 rad18 strain growth inhibition; at 50.0 µM; stronger effect = higher value", "outline": "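Read-out is yeast growth inhibition, calculated against vehicle-only controls. The compound was applied to a strain engineered with DNA damage repair alterations.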", "values": [{"compound": "CCCN(Cc1ccccc1)CC(O)c1ccc(Cl)cc1", "note": "(stereo not given)", "growth inhibition": "20.1% (inactive)"}, {"compound": "COC[C@@H](N=Cc1ccc(OC)cc1)C(C)C", "growth inhibition": "-30.5% (inactive)"}, {"compound": "Cc1c(C(=O)CC2OC(=O)C(Cl)=C2Cl)c2ccccc2n1C(=O)Nc1ccc(Cl)cc1", "note": "(stereo not given)", "growth inhibition": "5.3% (inactive)"}, {"compound": "CN(C)CCNc1ncnc2nc(-c3ccc4ccccc4c3)[nH]c12", "growth inhibition": "-18.6% (inactive)"}, {"compound": "CC(C)N(CC(=O)O)CC(=O)O", "growth inhibition": "-16.4% (inactive)"}, {"compound": "C=CCOC(=O)CC", "growth inhibition": "-10% (inactive)"}, {"compound": "CCC(C)(O)CCC(C)(O)CC", "note": "(stereo not given)", "growth inhibition": "9.25% (inactive)"}, {"compound": "COc1ccc(C(=O)N=Nc2ccccc2)cc1", "growth inhibition": "-13.1% (inactive)"}, {"compound": "COC(=O)C(C(=O)C(=O)Nc1c(Cl)cc([N+](=O)[O-])cc1Cl)c1nc2cc(C)c(C)cc2[nH]c1=O", "note": "(stereo not given)", "growth inhibition": "-9.75% (inactive)"}, {"compound": "O=C1C(=O)c2ccccc2C(O)=C1CC=C(Cl)Cl", "growth inhibition": "-33.6% (inactive)"}, {"compound": "COc1cc(Cl)ccc1C", "growth inhibition": "-16.6% (inactive)"}, {"compound": "NNC(=O)Nc1ccccc1", "growth inhibition": "-3.15% (inactive)"}, {"compound": "N#CC(c1ccccc1)C1CCCCC1", "note": "(stereo not given)", "growth inhibition": "20.4% (inactive)"}, {"compound": "COc1cccc(C2c3cc4c(cc3OC(C)(OC)C2C)OCO4)c1", "note": "(stereo not given)", "growth inhibition": "15.8% (inactive)"}, {"compound": "CCOC(=O)N(CCCl)C(=O)C(C)C", "growth inhibition": "-11.1% (inactive)"}, {"compound": "ClC(Cl)(Cl)C1CCC2CCCC21", "note": "(stereo not given)", "growth inhibition": "-0.8% (inactive)"}, {"compound": "Fc1ccc(NC(=S)Nc2ccc(F)cc2)cc1", "growth inhibition": "3.4% (inactive)"}, {"compound": "O=C1/C(=C/c2ccc3c(c2)OCO3)CC/C1=C\\c1ccc2c(c1)OCO2", "growth inhibition": "-26.9% (inactive)"}, {"compound": "Cc1ccc(S(=O)(=O)N/N=C(\\C(=N/OCc2ccccc2)c2ccccc2)c2ccccc2)cc1", "growth inhibition": "9.65% (inactive)"}, {"compound": "CCCc1nc(N)nc(C(=O)Nc2cccc(C(F)(F)F)c2)c1CC", "growth inhibition": "-8.25% (inactive)"}, {"compound": "CCN(CC)CCOC(=O)c1noc2cc([N+](=O)[O-])ccc12", "growth inhibition": "9.85% (inactive)"}, {"compound": "C#CCOC(=O)C(N)CS", "note": "(stereo not given)", "growth inhibition": "-13.7% (inactive)"}, {"compound": "COC(=O)c1cc(=O)[nH]c(=O)[nH]1", "growth inhibition": "-15.9% (inactive)"}, {"compound": "CC1(C)CC(=O)C(/C=N/C(N)=S)=C(O)C1", "growth inhibition": "-31.6% (inactive)"}, {"compound": "COc1ccc(/C=C/C(=O)O)cc1OC", "growth inhibition": "-0.65% (inactive)"}, {"compound": "CCC(C(=O)NC1c2ccccc2Oc2ccccc21)c1ccccc1", "note": "(stereo not given)", "growth inhibition": "-2.5% (inactive)"}, {"compound": "O=C(O)C(=Cc1cccc2ccc3ccccc3c12)C(=O)O", "growth inhibition": "-6.2% (inactive)"}, {"compound": "CCC(=O)NN(C(C)=O)c1ccccc1", "growth inhibition": "18.9% (inactive)"}, {"compound": "COC(=O)C1CSCN1", "note": "(stereo not given)", "growth inhibition": "-12.8% (inactive)"}, {"compound": "COc1cc(CNC(=O)NCCCl)cc(OC)c1OC", "growth inhibition": "2.7% (inactive)"}, {"compound": "NC(=O)c1ccccc1NC(=O)C(=O)Cc1nc2ccccc2[nH]c1=O", "growth inhibition": "6.15% (inactive)"}, {"compound": "CCCOC(=O)/C=C(\\Cl)C(=O)OCCC", "growth inhibition": "-5.8% (inactive)"}, {"compound": "CC1(C)C2CC=C(CCO)C1C2", "note": "(stereo not given)", "growth inhibition": "-21.4% (inactive)"}, {"compound": "CC(=O)N1Cc2ncnc(N)c2C1", "growth inhibition": "-10.4% (inactive)"}, {"compound": "CC(C)(C)NC(=O)Nc1nccs1", "growth inhibition": "9.85% (inactive)"}, {"compound": "CCCCCc1cc[n+](CC(=O)c2ccccc2)cc1", "growth inhibition": "12.8% (inactive)"}, {"compound": "Cn1c(N)c(N=O)c(=O)n(C)c1=O", "growth inhibition": "-9.9% (inactive)"}, {"compound": "O=S(=O)(O)c1cc(N=Nc2cc(S(=O)(=O)O)c3ccccc3c2O)ccc1/C=C/c1ccc(N=Nc2cc(S(=O)(=O)O)c3ccccc3c2O)cc1S(=O)(=O)O", "growth inhibition": "42.6% (inactive)"}, {"compound": "Cc1ccc2c(ccc3ccccc32)n1", "growth inhibition": "45.4% (inactive)"}, {"compound": "Cc1cc(Cl)nc(Nc2ccccc2)n1", "growth inhibition": "13.7% (inactive)"}]}]}
